Measured values as given in the supplement of paper PMC10849652.
Targets with a hit are over-represented here; the source holds about 8,800 in all. About 0.5% of all pairs of compound and target were hits.

Compound: CC[C@@H]1C(=O)N(C)c2cnc(Nc3ccc(C(=O)NC4CCN(C)CC4)cc3OC)nc2N1C1CCCC1
Test: log2 fold change, soluble protein after heating vs DMSO (PISA); higher = thermal stabilisation; K562 lysate, 10 uM; active = over 0.2 and 3.5 SD of the protein, either way, in both replicates (recomputed)
Method in brief: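 Pellets of K562 cells were dounce-homogenised in PBS pH 7.4 with 1 mM MgCl2, and the crude extract was held at 1 mg/mL protein for a 30 min treatment with 10 μM compound. Aliquots were heated for 3 min over 48°C-58°C and pooled before NP-40 was added to 0.5% at 4°C. The supernatant from 21,000xg for 90 min was quantified by TMTpro 16plex LC-MS/MS with channel sums equalised. Values are reported from duplicates as log-two fold change in thermal stability relative to solvent controls.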

Chain of UniProt Q03013 (Q03013 whole entry, looked up): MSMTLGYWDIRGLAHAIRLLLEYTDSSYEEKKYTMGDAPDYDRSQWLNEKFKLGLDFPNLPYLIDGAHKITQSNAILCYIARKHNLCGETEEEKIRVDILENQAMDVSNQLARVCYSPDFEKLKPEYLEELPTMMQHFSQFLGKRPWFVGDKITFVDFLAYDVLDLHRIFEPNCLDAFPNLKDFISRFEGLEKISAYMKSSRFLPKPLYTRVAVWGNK
Chain of UniProt Q3T8J9 (Q3T8J9 whole entry, looked up): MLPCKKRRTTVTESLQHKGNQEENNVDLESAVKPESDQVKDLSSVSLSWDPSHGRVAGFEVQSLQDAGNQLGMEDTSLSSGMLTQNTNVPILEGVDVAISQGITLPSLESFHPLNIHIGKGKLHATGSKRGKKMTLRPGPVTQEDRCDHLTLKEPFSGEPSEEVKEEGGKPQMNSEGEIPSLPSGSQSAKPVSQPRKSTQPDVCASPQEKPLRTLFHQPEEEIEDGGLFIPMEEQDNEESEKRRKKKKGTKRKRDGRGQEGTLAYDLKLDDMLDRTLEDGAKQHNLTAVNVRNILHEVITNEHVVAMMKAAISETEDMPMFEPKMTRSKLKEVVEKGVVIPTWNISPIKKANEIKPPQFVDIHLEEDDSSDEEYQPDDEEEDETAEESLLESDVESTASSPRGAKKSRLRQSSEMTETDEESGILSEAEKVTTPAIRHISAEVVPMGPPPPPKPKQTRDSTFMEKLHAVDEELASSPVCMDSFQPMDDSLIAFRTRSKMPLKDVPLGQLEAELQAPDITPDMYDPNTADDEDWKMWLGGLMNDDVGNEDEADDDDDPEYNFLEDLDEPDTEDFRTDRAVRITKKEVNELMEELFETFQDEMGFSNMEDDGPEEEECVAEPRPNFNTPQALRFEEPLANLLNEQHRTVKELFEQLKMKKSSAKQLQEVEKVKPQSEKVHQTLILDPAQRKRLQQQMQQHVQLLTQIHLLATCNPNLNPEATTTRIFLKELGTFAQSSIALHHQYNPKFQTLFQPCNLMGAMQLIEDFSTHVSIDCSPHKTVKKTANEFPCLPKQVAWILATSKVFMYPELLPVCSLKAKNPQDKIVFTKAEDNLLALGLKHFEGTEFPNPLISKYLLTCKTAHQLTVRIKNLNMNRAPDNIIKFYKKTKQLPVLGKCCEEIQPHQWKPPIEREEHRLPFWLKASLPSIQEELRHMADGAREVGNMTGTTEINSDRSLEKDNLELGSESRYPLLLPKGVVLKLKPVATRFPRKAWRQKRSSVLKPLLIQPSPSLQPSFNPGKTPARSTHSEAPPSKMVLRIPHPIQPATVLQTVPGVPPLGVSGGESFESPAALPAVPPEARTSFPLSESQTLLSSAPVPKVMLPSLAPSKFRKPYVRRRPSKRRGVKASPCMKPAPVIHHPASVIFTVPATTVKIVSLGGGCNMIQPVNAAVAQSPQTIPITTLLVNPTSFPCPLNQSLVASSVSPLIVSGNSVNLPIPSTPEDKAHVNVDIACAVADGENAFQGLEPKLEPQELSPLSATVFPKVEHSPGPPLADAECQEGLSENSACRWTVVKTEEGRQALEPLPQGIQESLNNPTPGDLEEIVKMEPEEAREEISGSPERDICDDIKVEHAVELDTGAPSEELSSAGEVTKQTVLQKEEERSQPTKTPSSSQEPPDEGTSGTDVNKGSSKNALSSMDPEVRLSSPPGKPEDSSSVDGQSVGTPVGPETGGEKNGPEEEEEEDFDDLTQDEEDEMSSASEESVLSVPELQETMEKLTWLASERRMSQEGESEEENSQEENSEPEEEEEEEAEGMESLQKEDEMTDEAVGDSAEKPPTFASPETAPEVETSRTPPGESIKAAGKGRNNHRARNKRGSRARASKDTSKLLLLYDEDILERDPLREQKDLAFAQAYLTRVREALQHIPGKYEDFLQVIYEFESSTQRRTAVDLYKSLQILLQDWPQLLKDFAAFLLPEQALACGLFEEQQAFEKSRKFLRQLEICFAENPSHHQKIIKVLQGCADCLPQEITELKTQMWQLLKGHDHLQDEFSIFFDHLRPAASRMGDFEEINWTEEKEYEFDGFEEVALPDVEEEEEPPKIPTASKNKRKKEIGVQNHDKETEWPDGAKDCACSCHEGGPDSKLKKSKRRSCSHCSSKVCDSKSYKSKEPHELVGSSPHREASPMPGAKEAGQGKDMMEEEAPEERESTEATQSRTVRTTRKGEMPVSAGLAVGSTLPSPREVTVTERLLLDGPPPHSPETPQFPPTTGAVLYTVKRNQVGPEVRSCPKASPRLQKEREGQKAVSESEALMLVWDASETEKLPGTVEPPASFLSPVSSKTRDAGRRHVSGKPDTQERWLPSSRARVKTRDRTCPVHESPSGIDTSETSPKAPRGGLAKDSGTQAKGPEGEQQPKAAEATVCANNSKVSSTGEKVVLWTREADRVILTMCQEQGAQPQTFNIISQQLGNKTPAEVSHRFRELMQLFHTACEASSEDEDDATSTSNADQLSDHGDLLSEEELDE
Chain of UniProt P52789 (P52789 whole entry, looked up): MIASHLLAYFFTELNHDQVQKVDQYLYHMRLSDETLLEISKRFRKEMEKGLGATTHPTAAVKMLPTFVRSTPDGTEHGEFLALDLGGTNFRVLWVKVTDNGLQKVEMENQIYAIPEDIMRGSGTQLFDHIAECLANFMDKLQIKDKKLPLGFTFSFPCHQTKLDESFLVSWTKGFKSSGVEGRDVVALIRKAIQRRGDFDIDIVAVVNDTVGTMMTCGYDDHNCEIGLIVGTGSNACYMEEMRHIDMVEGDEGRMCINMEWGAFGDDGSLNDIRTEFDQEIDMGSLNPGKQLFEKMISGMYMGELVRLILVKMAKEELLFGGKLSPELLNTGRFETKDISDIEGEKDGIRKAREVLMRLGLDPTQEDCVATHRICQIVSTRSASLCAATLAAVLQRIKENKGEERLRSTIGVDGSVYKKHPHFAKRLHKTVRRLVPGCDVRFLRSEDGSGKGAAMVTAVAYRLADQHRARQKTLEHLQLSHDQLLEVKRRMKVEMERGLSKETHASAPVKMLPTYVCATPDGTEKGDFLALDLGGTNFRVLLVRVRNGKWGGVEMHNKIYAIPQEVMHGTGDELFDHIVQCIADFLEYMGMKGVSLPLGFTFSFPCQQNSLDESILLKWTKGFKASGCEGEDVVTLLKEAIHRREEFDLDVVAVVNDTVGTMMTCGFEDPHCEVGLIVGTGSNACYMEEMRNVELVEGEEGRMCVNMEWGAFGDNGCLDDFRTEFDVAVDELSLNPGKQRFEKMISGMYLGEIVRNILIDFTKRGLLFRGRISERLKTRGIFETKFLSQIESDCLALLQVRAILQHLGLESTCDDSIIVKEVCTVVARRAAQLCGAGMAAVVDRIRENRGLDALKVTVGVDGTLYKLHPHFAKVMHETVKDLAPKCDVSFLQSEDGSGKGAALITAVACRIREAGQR
Chain of UniProt P36969 (P36969 whole entry, looked up): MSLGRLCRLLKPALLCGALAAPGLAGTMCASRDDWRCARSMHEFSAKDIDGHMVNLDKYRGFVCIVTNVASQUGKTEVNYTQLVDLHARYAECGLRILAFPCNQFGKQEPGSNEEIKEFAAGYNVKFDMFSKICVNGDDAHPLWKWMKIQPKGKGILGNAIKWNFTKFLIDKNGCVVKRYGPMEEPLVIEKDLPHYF
Chain of UniProt P41252 (P41252 whole entry, looked up): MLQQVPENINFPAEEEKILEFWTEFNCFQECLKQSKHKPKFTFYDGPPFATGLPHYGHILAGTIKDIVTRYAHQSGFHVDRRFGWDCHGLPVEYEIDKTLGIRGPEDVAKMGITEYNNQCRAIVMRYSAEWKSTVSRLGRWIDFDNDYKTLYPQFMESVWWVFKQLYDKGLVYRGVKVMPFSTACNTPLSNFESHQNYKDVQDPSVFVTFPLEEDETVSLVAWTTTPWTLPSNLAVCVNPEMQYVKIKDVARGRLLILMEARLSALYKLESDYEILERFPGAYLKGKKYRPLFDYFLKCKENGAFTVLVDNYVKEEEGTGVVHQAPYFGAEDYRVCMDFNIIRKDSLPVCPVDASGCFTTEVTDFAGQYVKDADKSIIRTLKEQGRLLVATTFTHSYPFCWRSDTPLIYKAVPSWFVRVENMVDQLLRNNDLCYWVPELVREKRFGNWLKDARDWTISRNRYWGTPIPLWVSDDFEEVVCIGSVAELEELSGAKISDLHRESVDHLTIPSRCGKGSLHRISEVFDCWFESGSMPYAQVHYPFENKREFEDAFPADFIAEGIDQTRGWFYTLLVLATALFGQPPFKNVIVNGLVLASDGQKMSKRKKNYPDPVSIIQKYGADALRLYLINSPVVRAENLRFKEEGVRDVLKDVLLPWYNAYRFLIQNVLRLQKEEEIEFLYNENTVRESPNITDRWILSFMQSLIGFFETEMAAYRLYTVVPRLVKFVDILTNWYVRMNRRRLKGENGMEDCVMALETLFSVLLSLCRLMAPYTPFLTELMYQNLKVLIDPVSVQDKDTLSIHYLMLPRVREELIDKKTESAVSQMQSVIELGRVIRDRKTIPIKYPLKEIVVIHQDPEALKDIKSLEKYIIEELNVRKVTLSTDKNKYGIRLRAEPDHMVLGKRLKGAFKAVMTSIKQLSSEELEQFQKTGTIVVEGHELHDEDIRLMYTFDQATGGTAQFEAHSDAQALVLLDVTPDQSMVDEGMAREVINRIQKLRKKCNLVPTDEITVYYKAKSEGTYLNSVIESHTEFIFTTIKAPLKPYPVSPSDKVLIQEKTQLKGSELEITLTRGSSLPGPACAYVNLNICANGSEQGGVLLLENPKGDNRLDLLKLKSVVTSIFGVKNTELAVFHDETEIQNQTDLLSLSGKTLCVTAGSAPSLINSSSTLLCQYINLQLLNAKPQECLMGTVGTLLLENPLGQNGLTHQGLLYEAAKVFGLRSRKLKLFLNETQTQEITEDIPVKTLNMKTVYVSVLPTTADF
Chain of UniProt Q99714 (Q99714 whole entry, looked up): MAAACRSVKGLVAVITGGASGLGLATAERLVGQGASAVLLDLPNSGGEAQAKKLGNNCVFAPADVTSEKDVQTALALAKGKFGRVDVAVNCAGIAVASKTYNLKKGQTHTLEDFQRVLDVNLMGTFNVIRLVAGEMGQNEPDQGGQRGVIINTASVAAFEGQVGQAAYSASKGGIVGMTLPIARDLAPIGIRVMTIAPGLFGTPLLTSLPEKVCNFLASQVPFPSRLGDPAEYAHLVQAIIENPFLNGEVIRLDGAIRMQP

log2 fold change, inactive:
GTF2H4 (UniProt Q92759) -0.099
GSTZ1 (UniProt G3V4T6) -0.101
HDAC2 (UniProt Q92769) -0.012
HEATR6 (UniProt Q6AI08) -0.076
H4C1 (UniProt P62805) -0.055
HECTD3 (UniProt Q5T447) -0.022
KCT2 (UniProt Q8NC54) 0.054
GPX4 (UniProt P36969) -0.068
IARS2 (UniProt Q9NSE4) -0.003
GTF2H1 (UniProt P32780) -0.021
GSTM4 (UniProt Q03013) 0.024
IMPACT (UniProt Q9P2X3) -0.095
IGF2BP2 (UniProt Q9Y6M1) -0.1
GON4L (UniProt Q3T8J9) -0.064
HK1 isoform 2 (UniProt P19367) -0.023
GTF2I (UniProt P78347) -0.055
KEAP1 (UniProt Q14145) -0.008
ISOC2 (UniProt Q96AB3) 0.096
HSD17B10 (UniProt Q99714) -0.006
IRAK4 (UniProt Q9NWZ3) -0.085
IMMT (UniProt Q16891) -0.046
IARS (UniProt P41252) -0.086
IMPDH2 (UniProt P12268) -0.015
GNE isoform 2 (UniProt Q9Y223) -0.107
GTPBP2 (UniProt Q9BX10) -0.03
HSPB1 (UniProt P04792) 0.008
INTS1 (UniProt Q8N201) 0.044
HSPA8 (UniProt P11142) -0.031
HAUS3 (UniProt Q68CZ6) -0.029
GRB10 (UniProt Q13322) -0.054
HARS (UniProt P12081) -0.049
GMIP (UniProt Q9P107) -0.01
HK2 (UniProt P52789) -0.044
IRAK1 (UniProt P51617) -0.089
GSTCD (UniProt Q8NEC7) -0.018
HDAC3 (UniProt O15379) -0.023
